# Legend:
# Assay in all cases: DAPPL (digital affinity profiling via proximity ligation, sequencing); 10 mM Tris-HCl pH 7.5, 50 mM NaCl, 1 mM DTT, 4% glycerol, room temperature, 30 min; GST-TFs on glutathione beads, 16-mer random dsDNA library, 0.1% formaldehyde crosslink after washing; high values mean tight binding
# Settings in all cases: protein: recombinant; tags: N-terminal GST; dsDNA, one strand shown
# ERF = target: T1, ERF (Homo sapiens, UniProt P50548 1-548)
# T1 sequence: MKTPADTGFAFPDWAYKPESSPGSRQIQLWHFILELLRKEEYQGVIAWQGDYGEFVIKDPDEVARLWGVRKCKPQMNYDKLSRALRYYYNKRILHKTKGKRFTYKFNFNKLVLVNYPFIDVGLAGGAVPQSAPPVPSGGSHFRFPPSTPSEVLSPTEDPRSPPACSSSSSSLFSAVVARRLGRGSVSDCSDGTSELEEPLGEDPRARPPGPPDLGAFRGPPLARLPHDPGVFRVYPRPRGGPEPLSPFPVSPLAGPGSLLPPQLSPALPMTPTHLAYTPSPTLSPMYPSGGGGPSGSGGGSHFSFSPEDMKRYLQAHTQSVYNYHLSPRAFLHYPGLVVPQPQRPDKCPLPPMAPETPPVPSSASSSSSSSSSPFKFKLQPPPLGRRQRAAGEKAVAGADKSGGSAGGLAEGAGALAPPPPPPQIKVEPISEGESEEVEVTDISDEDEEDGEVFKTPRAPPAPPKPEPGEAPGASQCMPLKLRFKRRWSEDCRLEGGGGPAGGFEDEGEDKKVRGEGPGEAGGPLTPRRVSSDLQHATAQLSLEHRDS
# Outline: (§1)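 Beads coated with glutathione captured GST-fused human transcription factors that had been expressed in yeast, and the factors were then given DNA barcodes and pooled with a tag-only sample. The pools were incubated with 200 nmole of a random double-stranded 16-mer DNA library in Tris/NaCl/DTT/glycerol buffer for 30 min at room temperature, washed, crosslinked with 0.1% formaldehyde and proximity-ligated with BsaI/T4 ligase at 37 °C for 1 h. PCR amplification and Illumina NextSeq500 sequencing came last. Binding signal is each hexamer's read frequency for a factor divided by its frequency for the tag-only sample.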
# ETV3L = target: T2, ETV3L (Homo sapiens, UniProt Q6ZN32 1-361)
# T2 sequence: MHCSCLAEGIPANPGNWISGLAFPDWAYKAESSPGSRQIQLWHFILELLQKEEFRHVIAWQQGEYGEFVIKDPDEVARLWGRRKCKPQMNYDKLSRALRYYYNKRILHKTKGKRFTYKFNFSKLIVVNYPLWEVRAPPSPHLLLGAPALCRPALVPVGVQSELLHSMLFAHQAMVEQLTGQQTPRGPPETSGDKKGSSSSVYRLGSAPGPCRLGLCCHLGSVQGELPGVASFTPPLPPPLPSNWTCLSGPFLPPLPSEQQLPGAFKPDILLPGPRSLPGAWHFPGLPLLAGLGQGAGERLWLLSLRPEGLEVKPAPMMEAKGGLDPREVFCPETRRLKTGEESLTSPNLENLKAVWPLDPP
# Outline: as §1
# ETS2 = target: T3, ETS2 (Homo sapiens, UniProt P15036 1-469)
# T3 sequence: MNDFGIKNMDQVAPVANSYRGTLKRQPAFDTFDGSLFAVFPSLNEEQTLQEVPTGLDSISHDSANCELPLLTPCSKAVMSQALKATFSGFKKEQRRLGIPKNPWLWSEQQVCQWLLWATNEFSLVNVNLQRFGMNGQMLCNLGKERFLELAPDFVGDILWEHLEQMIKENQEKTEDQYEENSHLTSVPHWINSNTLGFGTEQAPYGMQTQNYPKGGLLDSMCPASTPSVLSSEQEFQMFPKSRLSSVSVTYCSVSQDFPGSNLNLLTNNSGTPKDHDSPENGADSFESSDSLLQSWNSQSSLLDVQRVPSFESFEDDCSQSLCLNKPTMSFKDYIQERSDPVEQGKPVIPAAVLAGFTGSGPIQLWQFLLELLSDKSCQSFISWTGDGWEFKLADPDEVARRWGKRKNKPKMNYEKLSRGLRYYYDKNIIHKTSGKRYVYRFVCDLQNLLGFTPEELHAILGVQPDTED
# Outline: as §1
# SPDEF = target: T4, SPDEF (Homo sapiens, UniProt O95238 1-335)
# T4 sequence: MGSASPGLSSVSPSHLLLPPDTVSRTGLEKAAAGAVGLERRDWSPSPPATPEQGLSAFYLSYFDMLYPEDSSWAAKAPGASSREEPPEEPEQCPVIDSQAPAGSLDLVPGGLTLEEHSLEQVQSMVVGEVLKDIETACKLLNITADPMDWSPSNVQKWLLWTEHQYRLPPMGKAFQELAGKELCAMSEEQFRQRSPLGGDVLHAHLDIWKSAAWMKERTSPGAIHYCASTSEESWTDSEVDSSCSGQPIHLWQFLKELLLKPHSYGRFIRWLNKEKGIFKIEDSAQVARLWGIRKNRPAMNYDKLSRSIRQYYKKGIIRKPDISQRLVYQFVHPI
# Outline: as §1
# ETV7 = target: T5, ETV7 (Homo sapiens, UniProt Q9Y603 1-341)
# T5 sequence: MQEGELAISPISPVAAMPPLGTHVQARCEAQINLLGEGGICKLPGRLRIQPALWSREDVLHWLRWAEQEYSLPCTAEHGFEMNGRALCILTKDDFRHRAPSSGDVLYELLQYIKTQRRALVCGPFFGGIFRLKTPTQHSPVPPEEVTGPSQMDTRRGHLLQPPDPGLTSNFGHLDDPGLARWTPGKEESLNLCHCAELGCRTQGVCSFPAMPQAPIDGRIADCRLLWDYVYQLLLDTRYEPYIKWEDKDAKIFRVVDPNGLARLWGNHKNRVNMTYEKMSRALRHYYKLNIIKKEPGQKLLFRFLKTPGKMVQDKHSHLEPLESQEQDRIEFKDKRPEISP
# Outline: as §1
# ELF5 = target: T6, ELF5 (Homo sapiens, UniProt Q9UKW6-2 1-255)
# T6 sequence: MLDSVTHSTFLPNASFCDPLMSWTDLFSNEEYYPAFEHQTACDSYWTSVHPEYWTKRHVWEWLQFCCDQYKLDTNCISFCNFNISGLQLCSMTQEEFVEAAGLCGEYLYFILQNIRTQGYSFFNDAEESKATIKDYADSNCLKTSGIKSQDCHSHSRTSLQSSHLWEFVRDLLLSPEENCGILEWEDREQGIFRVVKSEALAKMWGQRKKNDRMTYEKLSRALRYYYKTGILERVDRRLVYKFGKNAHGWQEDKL
# Outline: as §1
# ETV3 = target: T7, ETV3 (Homo sapiens, UniProt P41162-2 1-143)
# T7 sequence: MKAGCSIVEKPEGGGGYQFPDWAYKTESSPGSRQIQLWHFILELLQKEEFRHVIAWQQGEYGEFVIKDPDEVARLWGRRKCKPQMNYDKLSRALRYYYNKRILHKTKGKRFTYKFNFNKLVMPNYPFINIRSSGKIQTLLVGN
# Outline: as §1
# ETV6 = ETV6 (Homo sapiens, UniProt P41212 1-452)
# Chain of ETV6 (P41212 whole entry): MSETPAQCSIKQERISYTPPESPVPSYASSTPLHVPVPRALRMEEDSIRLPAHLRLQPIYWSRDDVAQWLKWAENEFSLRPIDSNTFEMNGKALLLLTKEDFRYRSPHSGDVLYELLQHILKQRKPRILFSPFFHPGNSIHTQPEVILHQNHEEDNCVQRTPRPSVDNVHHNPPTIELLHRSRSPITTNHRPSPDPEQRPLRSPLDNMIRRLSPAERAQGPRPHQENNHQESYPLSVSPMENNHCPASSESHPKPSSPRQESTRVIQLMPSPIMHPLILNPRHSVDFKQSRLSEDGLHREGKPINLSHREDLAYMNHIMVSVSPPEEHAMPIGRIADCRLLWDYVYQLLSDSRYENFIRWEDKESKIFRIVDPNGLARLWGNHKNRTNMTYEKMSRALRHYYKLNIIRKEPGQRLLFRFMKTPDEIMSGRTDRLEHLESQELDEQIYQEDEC
# Outline: as §1
Sequence,binding signal (ERF),binding signal (ETV3L),binding signal (ETS2),binding signal (SPDEF),binding signal (ETV7),binding signal (ELF5),binding signal (ETV3),binding signal (ETV6)
TAGAAG,"1.42 fold enrichment (6-mer frequency, TF over GST control)","1.17 fold enrichment (6-mer frequency, TF over GST control)","1.12 fold enrichment (6-mer frequency, TF over GST control)","1.06 fold enrichment (6-mer frequency, TF over GST control)","1.24 fold enrichment (6-mer frequency, TF over GST control)","1.12 fold enrichment (6-mer frequency, TF over GST control)","1.12 fold enrichment (6-mer frequency, TF over GST control)","1.17 fold enrichment (6-mer frequency, TF over GST control)"
AAGTCA,"1.2 fold enrichment (6-mer frequency, TF over GST control)","1.19 fold enrichment (6-mer frequency, TF over GST control)","1.21 fold enrichment (6-mer frequency, TF over GST control)","1.18 fold enrichment (6-mer frequency, TF over GST control)","1.24 fold enrichment (6-mer frequency, TF over GST control)","1.21 fold enrichment (6-mer frequency, TF over GST control)","1.15 fold enrichment (6-mer frequency, TF over GST control)","1.26 fold enrichment (6-mer frequency, TF over GST control)"
TGGCAA,"1.21 fold enrichment (6-mer frequency, TF over GST control)","1.23 fold enrichment (6-mer frequency, TF over GST control)","1.14 fold enrichment (6-mer frequency, TF over GST control)","1 fold enrichment (6-mer frequency, TF over GST control)","1.16 fold enrichment (6-mer frequency, TF over GST control)","1.16 fold enrichment (6-mer frequency, TF over GST control)","1.12 fold enrichment (6-mer frequency, TF over GST control)","1.28 fold enrichment (6-mer frequency, TF over GST control)"
TAAACC,"1.28 fold enrichment (6-mer frequency, TF over GST control)","1.26 fold enrichment (6-mer frequency, TF over GST control)","1.22 fold enrichment (6-mer frequency, TF over GST control)","1.28 fold enrichment (6-mer frequency, TF over GST control)","1.22 fold enrichment (6-mer frequency, TF over GST control)","1.21 fold enrichment (6-mer frequency, TF over GST control)","1.26 fold enrichment (6-mer frequency, TF over GST control)","1.29 fold enrichment (6-mer frequency, TF over GST control)"
CCGTAT,"1.19 fold enrichment (6-mer frequency, TF over GST control)","1.17 fold enrichment (6-mer frequency, TF over GST control)","1.18 fold enrichment (6-mer frequency, TF over GST control)","1.41 fold enrichment (6-mer frequency, TF over GST control)","1.09 fold enrichment (6-mer frequency, TF over GST control)","1.31 fold enrichment (6-mer frequency, TF over GST control)","1.38 fold enrichment (6-mer frequency, TF over GST control)","1.24 fold enrichment (6-mer frequency, TF over GST control)"
CCCCGC,"1.11 fold enrichment (6-mer frequency, TF over GST control)","1.23 fold enrichment (6-mer frequency, TF over GST control)","1.14 fold enrichment (6-mer frequency, TF over GST control)","1.06 fold enrichment (6-mer frequency, TF over GST control)","1.19 fold enrichment (6-mer frequency, TF over GST control)","1.07 fold enrichment (6-mer frequency, TF over GST control)","1.14 fold enrichment (6-mer frequency, TF over GST control)","1.16 fold enrichment (6-mer frequency, TF over GST control)"
CCCCGA,"1.15 fold enrichment (6-mer frequency, TF over GST control)","1.23 fold enrichment (6-mer frequency, TF over GST control)","1.07 fold enrichment (6-mer frequency, TF over GST control)","1.05 fold enrichment (6-mer frequency, TF over GST control)","1.06 fold enrichment (6-mer frequency, TF over GST control)","1.13 fold enrichment (6-mer frequency, TF over GST control)","1.05 fold enrichment (6-mer frequency, TF over GST control)","1.11 fold enrichment (6-mer frequency, TF over GST control)"
ATATGG,"1.16 fold enrichment (6-mer frequency, TF over GST control)","1.3 fold enrichment (6-mer frequency, TF over GST control)","1.32 fold enrichment (6-mer frequency, TF over GST control)","1.3 fold enrichment (6-mer frequency, TF over GST control)","1.34 fold enrichment (6-mer frequency, TF over GST control)","1.27 fold enrichment (6-mer frequency, TF over GST control)","1.35 fold enrichment (6-mer frequency, TF over GST control)","1.34 fold enrichment (6-mer frequency, TF over GST control)"
GAAGTG,"1.48 fold enrichment (6-mer frequency, TF over GST control)","1.53 fold enrichment (6-mer frequency, TF over GST control)","1.55 fold enrichment (6-mer frequency, TF over GST control)","1.47 fold enrichment (6-mer frequency, TF over GST control)","1.7 fold enrichment (6-mer frequency, TF over GST control)","1.79 fold enrichment (6-mer frequency, TF over GST control)","1.75 fold enrichment (6-mer frequency, TF over GST control)","1.93 fold enrichment (6-mer frequency, TF over GST control)"
TTGACC,"1.45 fold enrichment (6-mer frequency, TF over GST control)","1.46 fold enrichment (6-mer frequency, TF over GST control)","1.4 fold enrichment (6-mer frequency, TF over GST control)","1.52 fold enrichment (6-mer frequency, TF over GST control)","1.35 fold enrichment (6-mer frequency, TF over GST control)","1.37 fold enrichment (6-mer frequency, TF over GST control)","1.44 fold enrichment (6-mer frequency, TF over GST control)","1.41 fold enrichment (6-mer frequency, TF over GST control)"
TGAACC,"1.08 fold enrichment (6-mer frequency, TF over GST control)","1.2 fold enrichment (6-mer frequency, TF over GST control)","1.24 fold enrichment (6-mer frequency, TF over GST control)","1.16 fold enrichment (6-mer frequency, TF over GST control)","1.06 fold enrichment (6-mer frequency, TF over GST control)","1.09 fold enrichment (6-mer frequency, TF over GST control)","1.12 fold enrichment (6-mer frequency, TF over GST control)","1.11 fold enrichment (6-mer frequency, TF over GST control)"
CTTACA,"1.34 fold enrichment (6-mer frequency, TF over GST control)","1.26 fold enrichment (6-mer frequency, TF over GST control)","1.14 fold enrichment (6-mer frequency, TF over GST control)","1.34 fold enrichment (6-mer frequency, TF over GST control)","1.23 fold enrichment (6-mer frequency, TF over GST control)","1.35 fold enrichment (6-mer frequency, TF over GST control)","1.29 fold enrichment (6-mer frequency, TF over GST control)","1.24 fold enrichment (6-mer frequency, TF over GST control)"
TTGCGG,"1.25 fold enrichment (6-mer frequency, TF over GST control)","1.3 fold enrichment (6-mer frequency, TF over GST control)","1.21 fold enrichment (6-mer frequency, TF over GST control)","1.24 fold enrichment (6-mer frequency, TF over GST control)","1.29 fold enrichment (6-mer frequency, TF over GST control)","1.24 fold enrichment (6-mer frequency, TF over GST control)","1.34 fold enrichment (6-mer frequency, TF over GST control)","1.41 fold enrichment (6-mer frequency, TF over GST control)"
TCCGGG,"1.38 fold enrichment (6-mer frequency, TF over GST control)","1.4 fold enrichment (6-mer frequency, TF over GST control)","1.67 fold enrichment (6-mer frequency, TF over GST control)","2.46 fold enrichment (6-mer frequency, TF over GST control)","1.44 fold enrichment (6-mer frequency, TF over GST control)","2.39 fold enrichment (6-mer frequency, TF over GST control)","1.71 fold enrichment (6-mer frequency, TF over GST control)","1.77 fold enrichment (6-mer frequency, TF over GST control)"
ACCATA,"1.15 fold enrichment (6-mer frequency, TF over GST control)","1.25 fold enrichment (6-mer frequency, TF over GST control)","1.17 fold enrichment (6-mer frequency, TF over GST control)","1.17 fold enrichment (6-mer frequency, TF over GST control)","1.11 fold enrichment (6-mer frequency, TF over GST control)","1.15 fold enrichment (6-mer frequency, TF over GST control)","1.19 fold enrichment (6-mer frequency, TF over GST control)","1.16 fold enrichment (6-mer frequency, TF over GST control)"

# Reference: publication PMC7862700, “An all-to-all approach to the identification of sequence-specific readers for epigenetic DNA modifications on cytosine”
